# Screens from PubChem.
# Eya2 phos inh: blocks the phosphatase activity of human Eya2 | O00167 | recombinant Eya2, OMFP fluorescence dephosphorylation (OMFP is methylfluorescein phosphate) | Potency, µM (highest dose often 76.9 µM), actives largely listed as inhibitors | 0.006% of 330,000 active
#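 Eya2 protein (added as 0.2 uM solution) was preincubated with compound for 10 min at ambient temperature in 50 mM HEPES pH 7.5, 50 mM NaCl, 5 uM MgCl2, 0.05% BSA, 1 mM DTT. OMFP (added at 50 uM) then reacted 10 min; fluorescence read at 485/525 nm.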
# GCN5L2 inh: inhibitors of human GCN5L2 histone acetyltransferase | 0.21% of 390,000 active | Potency, µM (titrated, usually from 58.9 µM), actives largely listed as inhibitors | AID 504327 | GCN5L2 HAT assay, ThioGlo1 CoA-SH fluorescence | Q92830
#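 Free CoA generated was detected with ThioGlo1 (50uM) fluorescence at Ex340nm/Em540nm, read immediately and after 20 min at room temperature. Enzyme, 20 nM in HEPES pH 7.5 buffer, saw compounds 15 min before adding 75uM H3(1-25) peptide and 70uM acetyl-CoA.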
# uPA surface inh: blocks generation of uPA at the cell surface | 0.31% of 330,000 active | Potency, µM (doses to about 38.3 µM), actives largely listed as inhibitors | cell surface uPA generation assay, qHTS | AID 540303; active = well fitted inhibition curve with a large enough effect; inconclusive = small, poorly fitted or top-dose-only effect; inactive = no such curve, though single readings can be large or run the other way; tested in mouse RAW 264.7 cells; also: nearly all actives have a fitted effect of over 55% in size
# BCR signal inh: blocks chronic active B-cell receptor signaling. ABC-DLBCL IkBa-CBG/CBR reporter, luminescence ratio, 4 h. Potency, µM (top dose mostly 46.1 µM), most hits filed as inhibitors. 0.05% of 340,000 active; active = well fitted inhibition curve with a large enough effect in the signal ratio, with a control signal flat, not every such curve was filed as active; inconclusive = small, poorly fitted or top-dose-only effect, or effect the other way, or a change in a side signal; the % refers to the signal ratio
#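 TMD8 human ABC-DLBCL cells with doxycycline-inducible IκBα–green luciferase fusion and unfused red luciferase, in 0.5% FBS medium; compounds up to 46 uM, 4 h at 37C. Green/red luminescence ratio, filter-overlap corrected, fitted to concentration-response curves.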
# RGS4 inh: blocks human RGS4-accelerated GTP hydrolysis | Transcreener GDP fluorescence polarization, RGS4-accelerated GTP hydrolysis | Potency, µM (highest dose often 114 µM), usual class: inhibitors | 0.039% of 390,000 active | AID 504845; also: nearly all actives have a fitted effect of over 75% in size
#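 MLSMR compounds (23 nl, pin-transferred) preincubated 10 min at room temperature with a 500nM (2x) first reagent, then RGS4 at 900nM (2x) plus Transcreener GDP mix added; fluorescence polarization (620/688 nm) read before and after 90 min at 30 °C.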
# USP2a inh: inhibitors of human ubiquitin-specific protease USP2a | Potency, µM (top dose mostly 38.3 µM), usual class: inhibitors | USP2 core, Ub-CHOP2 coupled fluorogenic reporter, 485/531 | AID 463254 | 0.01% of 330,000 active | O75604
# Target sequence (O75604 whole entry, looked up): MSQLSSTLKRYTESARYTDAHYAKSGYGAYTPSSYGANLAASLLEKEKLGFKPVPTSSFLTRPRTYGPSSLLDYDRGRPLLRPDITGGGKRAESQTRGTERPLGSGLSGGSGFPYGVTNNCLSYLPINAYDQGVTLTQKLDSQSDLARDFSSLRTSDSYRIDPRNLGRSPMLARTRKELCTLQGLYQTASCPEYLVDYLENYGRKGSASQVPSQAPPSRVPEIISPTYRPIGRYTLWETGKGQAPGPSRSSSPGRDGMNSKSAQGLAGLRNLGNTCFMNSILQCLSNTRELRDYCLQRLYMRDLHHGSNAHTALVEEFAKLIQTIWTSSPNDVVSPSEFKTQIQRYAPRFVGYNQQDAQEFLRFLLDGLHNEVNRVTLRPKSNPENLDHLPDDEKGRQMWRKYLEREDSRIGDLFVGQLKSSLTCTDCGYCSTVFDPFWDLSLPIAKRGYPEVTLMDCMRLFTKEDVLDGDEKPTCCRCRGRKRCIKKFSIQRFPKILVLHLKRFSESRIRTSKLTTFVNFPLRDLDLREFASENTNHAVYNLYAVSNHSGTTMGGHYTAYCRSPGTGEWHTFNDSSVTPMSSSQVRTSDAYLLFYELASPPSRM
#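 Deubiquitinase activity read as fluorescence (485/531 nm) after Ub-CHOP2 cleavage activates the enterokinase reporter on its substrate; USP2 core 10nM, Ub-CHOP2 and substrate 25nM each, 30min compound preincubation then 60min RT; data normalized to NEM, curves fitted.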
# A number is an active result; - = inactive; ? = inconclusive; . = no result shown; ! = a repeat was not active. In the library only some 0.52% were active in any assay of this set; here they are far more common. Unless noted, calls follow the shape of the dose curve; as a rule, active = well fitted curve in the direction sought with a large enough effect; inconclusive = small, poorly fitted or top-dose-only effect, or another doubt; inactive = no such curve, though single readings can be large; an effect the other way counts as inactive or inconclusive.
SMILES,Eya2 phos inh,GCN5L2 inh,uPA surface inh,BCR signal inh,RGS4 inh,USP2a inh
O=c1cccc2n1Cc1cc3ccccc3nc1-2,-,?,7.9µM,?,-,-
O=c1c2sc3ccccc3c2n(Cc2cccc(C(F)(F)F)c2)c(=O)n1Cc1ccc(F)cc1,.,-,.,.,-,.
COc1ccc(C2Nc3ccc(NC(=O)CO)cc3C(=O)N2Cc2cccc(Cl)c2)cc1COc1ccc(NC(C)=O)cc1 (centres undefined),.,.,.,.,-,.
Cc1c(Cl)cccc1NC(=O)c1cc(-c2cccs2)on1,.,-,.,.,-,.
CCOc1[nH]n(-c2ccccc2)c(=O)c1C=Nc1ccc(C)cc1,-,-,-,-,-,-
COc1ccc(-c2cc3nc(C)n(N)c(=O)c3s2)cc1,-,-,0.71µM,?,-,-
Cc1ccccc1C(=O)NC(=S)NCC1CCCO1 (centres undefined),-,2.5µM,-,?,-,-
C=CCn1c(Sc2ncc([N+](=O)[O-])s2)n[nH]c1=O,-,?,-,?,?,-
O=C(O)c1cc(O)c2c(c1)[C@H]([C@H]1c3cc(C(=O)O)cc(O)c3C(=O)c3c(O[C@@H]4OC(CO)C(O)C(O)C4O)cccc31)c1cccc(O[C@@H]3OC(CO)C(O)C(O)C3O)c1C2=O (some centres undefined),.,1.8µM,.,.,.,.
Cn1c(=O)c2c([nH]c(=S)n2CCCc2ccccc2)n(C)c1=O,-,11µM,-,-,?,-
Clc1ccccc1CSc1nc2ccncc2[nH]1,-,-,4µM,?,-,-
CSc1nc(SCCO)c2sc3nc(-c4ccco4)c4c(c3c2n1)CC(C)(C)OC4,-,13µM,-,?,-,10µM
COc1ccccc1NC(=O)c1ccc([N+](=O)[O-])o1,.,.,10µM,.,-,.
O=[N+]([O-])c1cnc(Sc2ccncn2)s1,-,-,2.8µM,?,?,-
CCCCCCCC/C=C\CCCCCCCC(=O)NCCO,-,-,-,-,-,-
Cn1cnc2c(=O)oc3ccc(S(=O)(=O)Nc4ccc(F)cc4)cc3c21,.,-,.,.,-,.
COCOc1cc(O)c(C(=O)/C=C/c2ccccc2)c(OCOC)c1,.,.,10µM,.,-,.
CCOC(=O)Cn1cc(C#N)c2ccccc21,-,-,-,-,-,-
O=C(c1nc2n(n1)C(c1ccc(Cl)cc1)C=C(c1ccccc1)N2)N1CCOCC1 (centres undefined),-,22µM,-,?,-,-
CN(C)c1ccc(C(C[N+](=O)[O-])c2c(N)n(C)c(=O)n(C)c2=O)c(F)c1C#N (centres undefined),-,-,?,?,-,-
CCCCCCCC/C=C\CCCCCCCC(=O)NCCc1ccc(O)c(O)c1,?,?,3.2µM,-,?,?
S=C(NCCN1CCOCC1)Nc1ccc(-c2nc3ccccc3[nH]2)cc1,-,-,10µM,?,-,-
CCCc1nnc2n1N=C(c1ccc(OC)c(OC)c1)CS2,-,-,?,13µM,-,-
O=C(Nc1ccc2ccccc2c1)c1ccc(Cl)cc1,-,-,10µM,-,-,-
CCC(=O)Nc1ccc(C(=O)Cn2ncc(Cl)c(Cl)c2=O)cc1,-,-,7.9µM,?,-,-
SMILES,Eya2 phos inh,GCN5L2 inh,uPA surface inh,BCR signal inh,RGS4 inh,USP2a inh
CSc1nc(C)cc(Nc2cccc(C(=O)O)c2)n1,.,-,.,.,-,.
O=c1c(N2CCN(c3cccc(C(F)(F)F)c3)CC2)csc2ccccc12,.,-,.,?,-,.
O=C(CCN1C(=O)/C(=C/c2ccc(Cl)cc2)SC1=S)Nc1cccc(C(=O)O)c1,-,-,-,-,?,-
O=C(c1ccc2c3n(nc2c1)-c1ccccc1CO3)N1CCOCC1,-,-,7.1µM,-,-,-
CCN1/C(=C/c2cc[n+](CCCS(=O)(=O)[O-])c3ccccc23)Sc2ccccc21,-,-,-,-,-,-
CCn1c(=O)c2cc(C(=O)NCCCOC)sc2c2ccccc21,-,-,5.6µM,-,-,-
CSc1ccc(CCNC(=O)c2cc3cc(S(=O)(=O)N4CCCCC4)ccc3n2C)cc1,.,-,.,.,-,.
C[C@@H](O)[C@H]1C(=O)N2C(C(=O)O)=C(S[C@@H]3CN[C@H](CNS(N)(=O)=O)C3)[C@H](C)[C@H]12,.,-,.,.,.,.
CC(=O)c1ccc(N=Nc2ccc(N)cc2)cc1,-,-,4µM,-,-,-
CCOC(=O)c1c(NC(=O)CCCOc2ccc(C(C)(C)C)cc2)sc2c1CCC2,.,-,.,.,-,.
CC1=CC(C)(C)N(S(=O)(=O)c2ccc(C)cc2)c2ccccc21,-,-,?,23.1µM,-,-
CCN(CC)S(=O)(=O)c1ccc2c(c1)c(=O)c(C(=O)N1CCN(c3ccc(F)cc3)CC1)cn2C,.,-,.,.,-,.
COc1ccc(NC(=O)CCn2cccn2)cc1OC,.,-,.,-,-,.
CCc1cccc2sc(N3CCN(C(=O)C4CC4)CC3)nc12,.,-,.,-,-,.
O=C1C2CCCN2C(=O)N1CCCCN1CCN(c2cccc(Cl)c2)CC1 (centres undefined),-,-,2.8µM,-,-,-
O=C(Nc1nc2cc3c(cc2s1)OCO3)C1=COCCO1,-,-,2µM,?,-,-
Cc1ccc(NC(=O)c2nc[nH]c2C(=O)NCCCCCNC(=O)OC(C)(C)C)cc1,-,-,-,-,-,-
Cc1ccc(S(=O)(=O)Nc2c(C)n(C)n(-c3ccccc3)c2=O)cc1C(=O)OC(C)C(=O)c1ccccc1 (centres undefined),.,.,5µM,.,-,.
Cc1ccc(-c2cc(=O)c3ccccc3[nH]2)cc1,-,-,11µM,-,-,-
